Source: PubChem BioAssay
NPC1 promoter act: activates the NPC1 promoter | Potency, µM (doses to about 9.22 µM), hits mostly activators | actives 2.4% (n = 320,000) | Huh7 NPC1 promoter luciferase reporter, 24 h; note: nearly all actives have a fitted effect of over 60% in size
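Cells: Huh7 expressing luciferase under the NPC1 promoter, 1500/well. Seeded 2 h, compound added, incubated 24 h at 37 °C. Luciferase reagent, 10 min ambient, then luminescence.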
Rab9 promoter act: activates the Rab9 promoter; AID 485297; Potency, µM (series often up to 9.22 µM), usual class: activators; actives 2.8% (n = 320,000); Huh7 Rab9 promoter-luciferase reporter, luminescence, 24 h; note: nearly all actives have a fitted effect of over 60% in size
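Promoter activation is measured as luciferase luminescence in Huh7 cells stably transfected with a Rab9 promoter–luciferase construct, following 24 h compound exposure at 37 °C and 10 min reagent incubation at ambient temperature.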
SMN2 splice enh: SMN2 splice variant enhancement; actives 2.8% (n = 210,000); HEK293 SMN2-luciferase splicing reporter, luminescence, 30-36 h; AID 1458; Potency, µM (titrated, usually from 46.1 µM), actives largely listed as activators; note: nearly all actives have a fitted effect of over 55% in size
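HEK293 cells carry an SMN2 […]–luciferase reporter in which exon 7 inclusion puts luciferase in frame. Cells were plated 10-12 h before compound addition, then incubated 30-36 h at 37C. ONE-Glo luminescence was read; sodium butyrate at 4.5 mM final served as control.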
ELG1 repair inh: inhibitors of ELG1-dependent DNA repair in HEK293T cells | HEK293T ELG1-luciferase reporter, luminescence, 16 h; DNA damage induced by 5-fluorouridine | Potency, µM (highest dose often 46.1 µM), actives largely listed as inhibitors | actives 2.3% (n = 330,000); note: nearly all actives have a fitted effect of over 55% in size
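Cells (2,000 per well) received 5-fluorouridine plus test compound or DMSO and were incubated 16 hr at 37 °C, 5% CO2. Luciferase activity was read by luminescence 30 min after ONE-Glo addition; signal suppression marked inhibition of damage-induced ELG1 function.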
FLuc modulator: firefly luciferase modulation, counter-screen for miR-21 project; P08659; purified FLuc, Km substrates, luminescence inhibition; Potency, µM (doses to about 57.5 µM), most hits filed as inhibitors; actives 6.9% (n = 360,000); note: nearly all actives have a fitted effect of over 55% in size
Target sequence (P08659 whole entry, looked up): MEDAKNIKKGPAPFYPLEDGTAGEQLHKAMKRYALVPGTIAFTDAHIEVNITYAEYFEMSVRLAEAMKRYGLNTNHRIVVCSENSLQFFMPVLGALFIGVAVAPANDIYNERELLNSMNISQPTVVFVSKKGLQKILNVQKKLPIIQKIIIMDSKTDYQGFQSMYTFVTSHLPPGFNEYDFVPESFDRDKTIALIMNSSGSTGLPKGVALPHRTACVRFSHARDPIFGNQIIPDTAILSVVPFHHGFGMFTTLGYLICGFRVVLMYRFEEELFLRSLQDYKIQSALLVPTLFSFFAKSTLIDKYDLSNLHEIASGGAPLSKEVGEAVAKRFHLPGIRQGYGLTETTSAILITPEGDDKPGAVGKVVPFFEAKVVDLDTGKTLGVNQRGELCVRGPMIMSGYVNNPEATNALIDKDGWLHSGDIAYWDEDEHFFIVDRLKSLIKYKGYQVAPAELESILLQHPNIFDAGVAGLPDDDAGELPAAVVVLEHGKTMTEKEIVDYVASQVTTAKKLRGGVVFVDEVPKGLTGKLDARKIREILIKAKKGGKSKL
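Biochemical qHTS of compounds, final roughly 60 µM downward over six points, against 10 nM purified firefly luciferase using Km concentrations of substrates (10 uM D-luciferin, 10 uM ATP) in Tris acetate pH 7.5 buffer; luminescence output.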
ELG1 genotoxic: induces genotoxicity in HEK293T cells with luciferase-tagged ELG1; HEK293T ELG1-luciferase reporter, luminescence, 16 h; Potency, µM (top dose mostly 46 µM), hits mostly activators; actives 1.3% (n = 330,000); AID 504466; note: nearly all actives have a fitted effect of over 60% in size
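DMSO vehicle served as control against compound-treated ELG1-luciferase HEK293T cells; exposure lasted 16 hr at 37 °C and 5% CO2, followed by ONE-Glo luminescence detection after 30 min.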
Of the large screens only hits and unclear results are named; the others gave an inactive call. Rows were chosen to be rich in hits. Some 9.2% of all compounds tested hit in one or more screens of this group. Calls come from the whole dose curve; as a rule, active = well fitted curve in the direction sought with a large enough effect; inconclusive = small, poorly fitted or top-dose-only effect, or another doubt; inactive = no such curve, though single readings can be large; an effect the other way counts as inactive or inconclusive.

Cc1cccc(-c2cc3nc(C)cc(C)n3n2)c1	NPC1 promoter act 0.398µM, Rab9 promoter act 0.447µM, ELG1 repair inh inconclusive, FLuc modulator 6.75µM, ELG1 genotoxic inconclusive (no result: SMN2 splice enh)
O=C(CSc1nnc(-c2ccccc2)o1)Nc1ccccc1F	Rab9 promoter act 0.0032µM, SMN2 splice enh 0.794µM, ELG1 repair inh inconclusive, ELG1 genotoxic inconclusive
Cc1c(C(=O)Nc2nc3ccccc3[nH]2)oc2c(Cl)cccc12	SMN2 splice enh inconclusive, ELG1 repair inh inconclusive, ELG1 genotoxic inconclusive
COc1ccccc1N1CCN(c2ncnc3c2nnn3C)CC1	none (no result: NPC1 promoter act, Rab9 promoter act, SMN2 splice enh, ELG1 repair inh, ELG1 genotoxic)
Cc1ccc(N/N=C2\CCS(=O)(=O)c3sccc32)cc1	FLuc modulator 17µM
Cc1c(C)n(Cc2ccc(F)cc2)c2ccc(C(=O)Nc3ccc(Cl)cc3)cc12	none (no result: NPC1 promoter act, Rab9 promoter act, SMN2 splice enh, ELG1 repair inh, ELG1 genotoxic)
CC(=O)c1cnc(Nc2cccc(Cl)c2Cl)s1	Rab9 promoter act inconclusive, SMN2 splice enh 12.6µM, ELG1 repair inh inconclusive, FLuc modulator inconclusive, ELG1 genotoxic inconclusive
Cn1c(=O)c2[nH]c(COc3ccc(C(C)(C)C)cc3)nc2n(C)c1=O	ELG1 repair inh 5.8µM, FLuc modulator inconclusive (no result: SMN2 splice enh)
Cn1ncc([N+](=O)[O-])c1C(=O)Nc1ccc(-c2nc3ccccc3[nH]2)cc1	NPC1 promoter act inconclusive, Rab9 promoter act inconclusive, SMN2 splice enh inconclusive, ELG1 repair inh inconclusive, FLuc modulator 21.3µM, ELG1 genotoxic inconclusive
COc1cc(C(=O)Nc2nc3ccccc3[nH]2)cc(OC)c1OC	ELG1 repair inh inconclusive, FLuc modulator inconclusive
COc1cc(OC)cc(C(=O)Nc2ccc3nc(N4CCCCC4)cc(C)c3c2)c1	none (no result: NPC1 promoter act, Rab9 promoter act, ELG1 repair inh, ELG1 genotoxic)
Oc1ccc(-c2nccc(-c3ccc(Cl)cc3Cl)n2)cc1	none
O=C(NNC(=O)C12CC3CC(CC(C3)C1)C2)c1ccccc1O	FLuc modulator 15µM (no result: SMN2 splice enh)
Cc1cccc(NC(=O)CSc2nnc(-c3cc(C)n(-c4ccccc4)c3C)o2)c1C	ELG1 repair inh inconclusive, FLuc modulator 16.9µM
Cc1c(C(=S)Nc2ccccc2)cnn1-c1ccc([N+](=O)[O-])cc1	ELG1 repair inh inconclusive
COc1ccc(OCC(=O)Nc2ccc(NC(=O)c3ccco3)cc2)cc1	SMN2 splice enh 28.2µM, ELG1 repair inh inconclusive, ELG1 genotoxic inconclusive
COC(=O)[C@H](Cc1c[nH]c2ccccc12)NC(=O)NCc1ccccc1	none (no result: SMN2 splice enh)
Cc1ccc2oc(-c3ccc(C)c(NC(=O)Cc4cccs4)c3)nc2c1	FLuc modulator inconclusive
CCCN(c1ccc(C(C)C)cc1)S(=O)(=O)c1ccc2c(c1)oc(=O)n2CC(=O)OCC	none (no result: NPC1 promoter act, Rab9 promoter act, ELG1 repair inh, ELG1 genotoxic)
Cc1ccc(S(=O)(=O)C2(S(=O)(=O)c3ccc(C)cc3)CC2)cc1	ELG1 repair inh 23µM (no result: SMN2 splice enh)
CCc1nn(CC(=O)N2CCN(c3cccc(C)c3)C(C)C2)c(=O)c2cc3sccc3n12 (stereo not given)	none (no result: NPC1 promoter act, Rab9 promoter act, SMN2 splice enh, ELG1 repair inh, ELG1 genotoxic)
CCc1ccc(NC(=O)c2cnn(-c3ccccc3)c2C2CCNCC2)cc1	none
O=C(CSc1nnc(-c2ccccn2)o1)Nc1ccccc1Cl	NPC1 promoter act inconclusive, Rab9 promoter act 0.562µM, ELG1 repair inh inconclusive, ELG1 genotoxic inconclusive (no result: SMN2 splice enh)
CCc1cc2cc(C)cc(C)c2nc1SCC(=O)N1CCN(C(=O)c2ccco2)CC1	ELG1 repair inh 8.2µM
O=C(Nc1cc(F)ccc1F)N1CCC(CN2CCCC2)CC1	none (no result: NPC1 promoter act, Rab9 promoter act, SMN2 splice enh, ELG1 repair inh, ELG1 genotoxic)
O=S(=O)(Cc1ccccc1)N1CCN(Cc2ccc(Br)cc2)CC1	NPC1 promoter act inconclusive, ELG1 repair inh inconclusive, FLuc modulator inconclusive, ELG1 genotoxic 16µM (no result: SMN2 splice enh)
Cc1[nH]c(C)c(S(=O)(=O)N(Cc2ccccc2)C(C)C)c1C(=O)N1CCCC1	none (no result: SMN2 splice enh)
COc1cc(/C=C2\SC(=S)N(CCC(=O)Nc3ccccc3O)C2=O)cc(OC)c1OC	ELG1 repair inh 7.3µM (no result: SMN2 splice enh)
CC1SC(c2ccc(F)cc2)N(CCc2ccccc2)C1=O (stereo not given)	none (no result: SMN2 splice enh)
c1ccc(-n2cnc3cc(NCc4ccncc4)ccc32)cc1	Rab9 promoter act inconclusive, ELG1 repair inh inconclusive, FLuc modulator 24µM
O=C(COc1ncnc2ccccc12)Nc1ccc(Cl)c(S(=O)(=O)N2CCOCC2)c1	ELG1 repair inh inconclusive (no result: SMN2 splice enh)
CCOc1ccc2[nH]c3c(N4CCN(C(=O)c5ccco5)CC4)ncnc3c2c1	FLuc modulator inconclusive (no result: SMN2 splice enh)
CC(C)CCSc1nnc2n(-c3ccccc3)c(=O)c3c4c(sc3n12)CC(C)CC4 (stereo not given)	none (no result: NPC1 promoter act, Rab9 promoter act, ELG1 repair inh, ELG1 genotoxic)
COC(=O)C(C)Oc1ccc(-c2nccc(-c3cccs3)n2)cc1 (stereo not given)	SMN2 splice enh inconclusive, ELG1 repair inh inconclusive, FLuc modulator 17µM
CCCCOc1cccc(C(=O)N(Cc2cccs2)c2ccc(OC)cc2)c1	none (no result: NPC1 promoter act, Rab9 promoter act, SMN2 splice enh, ELG1 repair inh, ELG1 genotoxic)
